# Data from ChEMBL document CHEMBL1157539, “Thousands of chemical starting points for antimalarial lead identification” (Nature, 2010).
# Experiments:
# Type in all cases: functional
# Plasmodium falciparum [1] = assay: GSK_TCMDC: Inhibition of Plasmodium falciparum 3D7 in whole red blood cells, using parasite LDH activity as an index of growth. Test compounds present at 2uM
# Plasmodium falciparum [2] = assay: GSK_TCMDC: Inhibition of Plasmodium falciparum Dd2 in whole red blood cells, using parasite LDH activity as an index of growth. Test compounds present at 2uM
# HepG2 = assay: GSK_TCMDC: Percent inhibition of human HepG2 cell line. Test compounds present at 10uM.
SMILES,Inhibition (Plasmodium falciparum [1]) [%],Inhibition (Plasmodium falciparum [2]) [%],Inhibition (HepG2) [%]
O=C(Nc1ccc(-c2nc3ccccc3[nH]2)cc1)C1CCCN(CC2CC2)C1 (centres undefined),89,8,6
Fc1ccc(-c2csc3ncnc(Cl)c23)cc1,94,95,3
CC(C)N(CCOc1ccc2c(c1)N(C(=O)Nc1cc(Br)cc(C(F)(F)F)c1)CC2)C(C)C.O=C(O)C(F)(F)F,100,100,8
O=C(CCCCCNC(=O)c1ccc(O)c(-c2ccc(Cl)c(Cl)c2)c1)NC1CCCc2ccccc21 (centres undefined),97,13,0
O=C(N[C@@H](CC1CCCCC1)C(=O)NCc1cccc2ccccc12)c1ccc(O)c(-c2ccc(Cl)c(Cl)c2)c1,97,99,0
O=C(O)C(F)(F)F.Oc1ccc(CCCNc2nc(NCc3ccccc3-c3ccccc3)nc(NC3CCNCC3)n2)cc1,97,2,0
Cn1c(N)c(C(=O)CSc2nnc(-c3cccs3)n2Cc2ccccc2)c(=O)n(C)c1=O,85,68,0
Cc1cc(CNC(c2ccccc2)C2CCC2)cc(C)c1O (centres undefined),94,48,78
Cc1sc(NC(=O)c2ccc([N+](=O)[O-])cc2Cl)c(C(N)=O)c1C,94,2,2
OC[C@H](Nc1nc(C(Oc2ccccc2)c2ccccc2)nc2[nH]ncc12)c1ccccc1 (some centres undefined),98,45,0
CCN(CC)CCCC(C)N=c1cc(C=Cc2ccc([N+](=O)[O-])cc2)[nH]c2ccc(OC)cc12 (centres undefined),100,100,37
COc1ccc2[nH]c(C)cc(=NN=Cc3cc(C)ccc3O)c2c1,100,100,78
Cc1cc(NCC(c2ccccc2)c2ccccc2)nc(NCC2CCCCC2)n1,100,93,12
CCOC(=O)c1cn(CC)c2cc(N3CCCCC3)c(F)cc2c1=O,97,96,0
Cc1onc(-c2ccccc2Cl)c1C(=O)Nc1cc(Cl)c(Cl)cc1Cl,90,57,3
O=C(/C=C/c1cccc(C(F)(F)F)c1)NCCCCCN1CCN(C(=O)Nc2ccc(Cl)c(Cl)c2)CC1.O=C(O)C(F)(F)F,89,0,29
COc1cc(Cc2cnc(N)nc2N)cc(OCCNC(=O)OCc2ccccc2)c1OC,93,0,6
Cc1ccc(O)cc1C[C@@H]1C(=O)CC[C@@]2(C)[C@H]1CC[C@]2(C)O,96,0,4
COc1cc(C(=O)NC2CC(C)(C)N(C)C(C)(C)C2)ccc1-c1nc2cc(Cl)c(Cl)cc2[nH]1,100,99,69
O=C(O)c1cccc2c(-c3ccncc3)cccc12,97,1,29
COc1cc(F)c2nccc([C@@H](O)CN3CCC(NCc4ccc5c(n4)NC(=O)CS5)C(F)C3)c2c1.Cl (some centres undefined),87,80,32
CCc1ccc(CN2CCC(NC(=O)c3ccc(-c4ccc(N(C)C)cc4)s3)CC2)cc1.O=C(O)C(F)(F)F,84,44,52
O=C(NCc1cccc(F)c1)Nc1cccc(-c2cccc(-c3nc4ccccc4[nH]3)c2)c1,96,27,28
CCN(CC)CCNc1ccnc2ccc3ccccc3c12,100,67,5
CN(C)CCN(C)Cc1ccc(-c2ccc(NC(=O)c3cccc(C#N)c3)cc2)cc1.O=C(O)C(F)(F)F,89,49,20
C=C[C@]1(C)C[C@@H](OC(=O)NC(=O)CCCS(=O)(=O)c2nnc(C)s2)[C@]2(C)[C@H](C)CC[C@]3(CCC(=O)[C@H]32)[C@@H](C)[C@@H]1O,94,97,0
O=C(NCCCCNCC(Cc1cccc([O-])c1)c1ccccc1)c1ccc(NC(=O)c2ccc(Cl)cc2)cc1.[Na+] (centres undefined),96,1,0
FC(F)(F)c1ccc(CNC2CCN(CC3CCCCC3)CC2)cc1.O=C(O)C(F)(F)F,87,5,4
